The entries come from a sample that favours hits as a whole.
ERAP1 HTS inh: blocks human ERAP1 aminopeptidase activity; Q9NZ08; recombinant ERAP1, Leu-AMC fluorescence, 60 min; inhibition, % at 10.7 µM; 0.15% of 340,000 active; AID 652197;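 active = mean replicate inhibition of at least 30%, or all replicates individually reaching that 30% level; inactive = mean below 30% and not every replicate reaching it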;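 note: 0% = neutral control wells and 100% = L-leucinethiol positive control wells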
Target sequence (Q9NZ08 whole entry, looked up): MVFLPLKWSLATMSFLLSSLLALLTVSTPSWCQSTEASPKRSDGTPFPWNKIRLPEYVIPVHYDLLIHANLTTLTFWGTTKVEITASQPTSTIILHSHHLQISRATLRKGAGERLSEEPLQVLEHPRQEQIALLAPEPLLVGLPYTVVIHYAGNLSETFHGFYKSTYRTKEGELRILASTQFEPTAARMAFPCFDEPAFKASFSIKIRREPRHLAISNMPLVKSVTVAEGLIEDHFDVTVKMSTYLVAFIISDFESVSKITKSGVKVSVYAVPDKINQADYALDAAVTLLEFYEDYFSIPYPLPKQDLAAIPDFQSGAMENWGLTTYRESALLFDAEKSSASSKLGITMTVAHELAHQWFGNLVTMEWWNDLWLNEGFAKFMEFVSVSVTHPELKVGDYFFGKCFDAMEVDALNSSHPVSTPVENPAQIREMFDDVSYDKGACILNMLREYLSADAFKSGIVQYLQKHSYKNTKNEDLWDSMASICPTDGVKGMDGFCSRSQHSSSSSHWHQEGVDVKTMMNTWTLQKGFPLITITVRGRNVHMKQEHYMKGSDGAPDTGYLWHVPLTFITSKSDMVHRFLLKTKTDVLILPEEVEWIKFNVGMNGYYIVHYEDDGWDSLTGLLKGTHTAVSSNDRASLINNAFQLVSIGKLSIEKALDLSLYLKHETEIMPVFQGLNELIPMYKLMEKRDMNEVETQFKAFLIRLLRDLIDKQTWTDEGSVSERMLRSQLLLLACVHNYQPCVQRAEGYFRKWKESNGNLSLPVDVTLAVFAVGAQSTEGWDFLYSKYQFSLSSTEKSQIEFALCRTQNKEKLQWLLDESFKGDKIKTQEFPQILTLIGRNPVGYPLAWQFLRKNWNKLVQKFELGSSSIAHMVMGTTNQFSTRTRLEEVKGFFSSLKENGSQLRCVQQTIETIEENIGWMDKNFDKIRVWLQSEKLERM
HDAC3 inh: blocks human histone deacetylase 3 | inhibition, % at 8.3 µM | O15379 | 0.15% of 320,000 active | recombinant HDAC3, fluorogenic peptide/trypsin coupled, fluorescence; in the data active = inhibition above about 26%, passing the limit was not always enough
ERp5 inh: ERp5 (human) disulfide isomerase inhibition; Q15084; ERp5 insulin aggregation, absorbance 650 nm, 90 min; inhibition, % at 9.99 µM; 0.05% of 350,000 active; AID 651711;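 active = mean replicate inhibition above about 25%, with every replicate also reaching it, limit read from the data, passing the limit was not always enough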
PDI turbidity: blocks human protein disulfide isomerase activity; PDI insulin aggregation turbidity, A650, 90 min; inhibition, % at 10 µM; 0.052% of 350,000 active;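 active = mean inhibition across replicates of 30% or more, whatever share of single replicates reach that level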
SIRT5 block: sirtuin-5 (human) deacylase inhibition; Q9NXA8; Purified SirT5, succinyl-peptide AMC, trypsin-coupled fluorescence; inhibition, % at 15 µM; 1.1% of 330,000 active; in the data active = inhibition above about 15%
The depositor's hits bear a star; nt = no result shown.

SMILES	ERAP1 HTS inh	HDAC3 inh	ERp5 inh	PDI turbidity	SIRT5 block
COc1ccccc1N1CCN(C(=O)C(=O)N/N=C/c2cccc(O)c2)CC1	nt	3.3	nt	36.1*	nt
C[C@@H]1CN([C@H](C)CO)C(=O)c2cccc(NC(=O)c3nc4ccccc4s3)c2O[C@H]1CN(C)Cc1ccc(C(F)(F)F)cc1	-1.3	nt	2.8	nt	19.9*
COc1ccc(NC(=O)Nc2ccc3c(c2)C(=O)N([C@@H](C)CO)C[C@H](C)[C@@H](CN(C)C(=O)NC(C)C)O3)cc1	-0.3	nt	-3.4	nt	4.3
CCOC(=O)C1(CCOC)CCN(Cc2cnc(-c3cccc(C)c3)nc2)CC1	5.9	4.9	-3.0	-7.0	20.4*
CCOC(=O)C1(CCOc2ccccc2)CCN(Cc2ccc(O)cc2)CC1	-0.4	4.4	3.2	11.9	1.5
COc1cc(/C=C2\C(=N)N3N=C(S(C)(=O)=O)SC3=NC2=O)ccc1OCCOc1ccccc1C	4.7	-10.0	2.1	-13.8	33.2*
CCN1C[C@@H](C)[C@H](OC)CN(C)C(=O)c2cc(NC(=O)NC(C)C)ccc2OC[C@H]1C	1.4	nt	0.3	nt	1.9
CCC(CO)NC(=O)c1ccccc1C(F)(F)F (stereo not drawn)	-1.0	0.9	-2.2	2.3	22.8*
CCCNC(=O)Nc1ccc2c(c1)C(=O)N(C)C[C@H](OC)[C@H](C)CN(Cc1ccc(-c3ccccn3)cc1)[C@H](C)CO2	0.1	nt	6.3	nt	15.1*
COc1ccc(S(=O)(=O)N(C)C[C@H]2OCCCC[C@H](C)Oc3ccc(NS(=O)(=O)c4ccc(C)cc4)cc3C(=O)N([C@@H](C)CO)C[C@H]2C)cc1	0.5	nt	-5.4	nt	19.6*
Cc1cnc(C(=O)OCC(=O)Nc2ccc(C)c(S(=O)(=O)N3CCCCCC3)c2)cn1	1.6	3.4	13.1	-12.9	-1.2
Cc1cccc(/C(N)=N/OC(=O)COc2ccccc2Cl)c1	2.2	0.7	3.4	-5.5	16.9*
CCc1c(C)c(C#N)c2nc3ccccc3n2c1NCCCN(C)C	-3.0	nt	-0.6	8.2	-0.1
O=C(Nc1cc(F)ccc1F)N1C[C@@H]2[C@H](c3ccccc31)[C@H](CO)N2Cc1ccncc1	-1.9	nt	-3.3	nt	22.0*
O=C(Nc1ccccc1)N1C[C@H]2[C@@H](c3ccccc31)[C@H](CO)N2C(=O)c1ccccc1F	-0.4	nt	2.8	nt	-1.3
C[C@H]1CN([C@@H](C)CO)S(=O)(=O)c2ccc(/C=C/c3ccccc3)cc2O[C@@H]1CN(C)C(=O)NC1CCCC1	2.3	nt	-6.8	nt	31.9*
C[C@H]1CN([C@@H](C)CO)C(=O)c2cc(N(C)C)ccc2O[C@H]1CN(C)C(=O)NC1CCCCC1	-1.4	nt	-0.6	nt	-1.6
COc1ccc2ccccc2c1C1CC(=O)N2CN(Cc3ccco3)CSC2=C1C#N (stereo not drawn)	-11.3	44.4*	-1.6	nt	0.8
Cc1noc(C)c1NC(=O)Nc1ccc2c(c1)C(=O)N([C@@H](C)CO)C[C@H](C)[C@H](CN(C)CC1CCCCC1)OCCCC[C@H](C)O2	-0.1	nt	-0.6	nt	-4.7
O=C(CSc1ccccn1)Nc1cccc2ccccc12	87.8*	1.3	2.8	2.5	-3.1
CCOC(=O)C1(CCOC)CCN(Cc2ccc3nonc3c2)CC1	nt	nt	0.4	4.8	-1.1
COc1ccc(C(=O)O/N=C(/c2ccccc2)c2ccncc2)cc1	1.2	44.4*	-1.4	2.3	-2.8
C[C@@H]1CCCCO[C@@H](CN(C)C(=O)C2CCCCC2)[C@H](C)CN([C@@H](C)CO)C(=O)c2cc(NC(=O)Nc3ccc(F)cc3)ccc2O1	0.7	nt	2.7	nt	19.2*
C/C(=N/NS(=O)(=O)c1ccc(C)cc1)c1c(O)c2ccccc2oc1=O	-1.5	5.5	2.5	-25.6	28.5*
CS(=O)(=O)n1nc(OC(=O)c2cccs2)cc1N	1.6	92.6*	-0.6	-1.8	3.3
SMILES	ERAP1 HTS inh	HDAC3 inh	ERp5 inh	PDI turbidity	SIRT5 block
CC(C)(SC(=S)N1CCCCCC1)C(=O)O	-3.1	2.5	-6.3	0.4	-6.9
CC(SC(=S)N1CCCC1)C(=O)O (stereo not drawn)	1.1	0.7	7.5	-11.3	20.3*
C[C@@H](NC(=O)[C@H]1[C@H](CO)[C@H]2Cn3c(cccc3=O)[C@@H]1N2C(=O)C1CCCC1)c1ccccc1	1.6	nt	-0.4	nt	1.7
C[C@@H]1CN([C@@H](C)CO)S(=O)(=O)c2ccc(/C=C/c3ccccc3)cc2O[C@@H]1CN(C)C(=O)NC1CCCC1	-0.9	nt	12.2	nt	20.2*
COc1cccc(-c2ccc([C@@H]3[C@@H](CO)N4C(=O)CN(C(=O)C5CCOCC5)C[C@@H]34)cc2)c1	2.4	nt	-3.5	nt	7.1
Cc1cc(SCC(=O)OCC(=O)N(C)C2CCS(=O)(=O)C2)c(C)cc1Br (stereo not drawn)	1.9	4.2	6.0	-5.9	19.1*
C[C@@H]1CN([C@@H](C)CO)C(=O)c2cc(-c3ccncc3)cnc2O[C@H]1CN(C)Cc1ccc(Oc2ccccc2)cc1	-0.6	nt	2.1	nt	2.1
N#CC1=C2SCN(Cc3ccco3)CN2C(=O)CC1c1ccc(Cl)cc1 (stereo not drawn)	nt	11.6	nt	0.5	nt
O=C(Oc1ccc(=O)[nH]n1)c1ccccc1	-4.5	nt	3.9	-1.7	1.1
CC(/C=C1\SC(=S)N(NC(=O)c2ccc(C)cc2)C1=O)=C\c1ccccc1	nt	8.7	nt	-3.3	nt
CC(C)CC#Cc1ccc2c(c1)O[C@@H](CN(C)S(=O)(=O)c1cccc(F)c1)[C@@H](C)CN([C@H](C)CO)S2(=O)=O	-0.5	nt	1.7	nt	19.9*
Cc1ccc(Cc2c(-c3ccc(Cl)cc3)nc3c(Cl)cc(C(F)(F)F)cn23)cc1	-2.7	nt	1.9	nt	-7.2
C/C=C/c1cnc2c(c1)C(=O)N([C@H](C)CO)C[C@@H](C)[C@@H](CN(C)C(=O)NC1CCCC1)O2	3.3	nt	3.6	-2.2	-7.9
C[C@@H]1CN([C@@H](C)CO)C(=O)c2cc(-c3ccc(C#N)cc3)cnc2O[C@@H]1CN(C)C(=O)CC1CC1	-2.1	nt	-1.7	nt	-3.9
C[C@@H]1CCCCO[C@@H](CN(C)C(=O)Nc2ccc(C(F)(F)F)cc2)[C@@H](C)CN([C@H](C)CO)C(=O)c2cc(NC(=O)Nc3ccc(F)cc3)ccc2O1	-0.9	nt	6.8	nt	1.2
CC(C)NC(=O)NCC[C@H]1CC[C@@H](NS(=O)(=O)c2ccc(-c3ccccc3)cc2)[C@H](CO)O1	-1.2	nt	-0.8	nt	31.0*
CN1c2ccc(-c3ccccc3F)cc2[C@@H]2[C@@H](CCN2C(=O)Cc2ccccn2)[C@@H]1CO	-2.8	nt	1.7	nt	0.3
O=C(CN1CCOCC1)N/N=C/c1ccc(-c2ccc(C(=O)O)cc2)o1	93.2*	-1.5	6.2	6.1	16.7*
COc1ccc(C(=O)NCc2nnc(SCC(=O)NC3CCCCC3)n2C)cc1	30.0*	7.3	-1.2	10.0	-2.9
CCCC(=O)Nc1ccc2c(c1)C(=O)N(C)[C@@H]1CC[C@H](CC(=O)NCCc3ccccc3)O[C@@H]1CO2	nt	nt	nt	nt	-5.0
C[C@@H]1CCCCO[C@H](CN(C)C)[C@H](C)CN([C@@H](C)CO)C(=O)c2cc(NC(=O)CCCN(C)C)ccc2O1	-0.6	nt	1.4	nt	-14.5
O=C(c1csc2c1CCCC2)n1cccn1	4.3	78.8*	2.2	-1.1	-0.9
